Shown are actives, neighbours in structure and some others; about 3.2% of the full set was active somewhere.
PG9 Ab binder: small molecules binding HIV-1 gp120 antibody PG9 | TR-FRET gp120-PG9 antibody binding | inhibition, % at 6.7 µM | 0.43% of 360,000 active | AID 624416; in the data active = inhibition above about 8.5%
MsrA act: bovine methionine sulfoxide reductase A activation; purified bovine MsrA, absorbance read-out; activation, % at 10.6 µM; 0.3% of 360,000 active; AID 602163; in the data active = activation above about 7.5%;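 note: 0% = vehicle and 100% = reference activator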
sPLA2-III inh: Inhibits HGIII-sPLA2 liposome hydrolysis, primary screen | Q9NZ20 | 0.56% of 370,000 active | QFRET BODIPY PC-A2 liposome hydrolysis, fluorescence | inhibition, % at 12.2 µM;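 active = inhibition above mean plus 3 SD of compounds lying within the high and low control bounds, cut at about 19% in these data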;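 note: 0% = median of test compound wells and 100% = no enzyme DMSO wells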
Target sequence (Q9NZ20 whole entry, looked up): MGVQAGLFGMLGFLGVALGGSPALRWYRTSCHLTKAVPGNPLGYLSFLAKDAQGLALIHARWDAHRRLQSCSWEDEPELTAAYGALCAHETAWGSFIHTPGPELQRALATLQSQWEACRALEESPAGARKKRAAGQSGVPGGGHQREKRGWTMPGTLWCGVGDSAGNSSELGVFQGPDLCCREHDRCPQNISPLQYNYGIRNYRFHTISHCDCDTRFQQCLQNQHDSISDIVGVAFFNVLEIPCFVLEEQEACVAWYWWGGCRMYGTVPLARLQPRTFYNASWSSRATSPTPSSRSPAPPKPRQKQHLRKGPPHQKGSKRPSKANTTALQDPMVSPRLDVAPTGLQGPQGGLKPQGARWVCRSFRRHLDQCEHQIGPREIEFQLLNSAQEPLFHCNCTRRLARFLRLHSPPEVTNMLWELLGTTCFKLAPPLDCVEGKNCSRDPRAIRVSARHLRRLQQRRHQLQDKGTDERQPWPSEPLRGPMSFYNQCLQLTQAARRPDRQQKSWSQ
rCAG RNA binder: binds r(CAG) RNA repeats; r(CAG) RNA repeat, TO-PRO-1 dye displacement fluorescence; inhibition, % at 3 µM; 1.3% of 370,000 active;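 active = inhibition above the plate cutoff, the mean of all test compounds on that plate plus 3 SD, cut at about 35% in these data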;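 note: 0% = DMSO alone and 100% = 100 µM mitoxantrone as full dye displacement; higher means more dye released from RNA so lower well fluorescence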
MsrA inh: inhibits bovine methionine sulfoxide reductase A; purified bovine MsrA, absorbance read-out; inhibition, % at 15.5 µM; 0.75% of 360,000 active; in the data active = inhibition above about 4.5%;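 note: 0% = vehicle wells with enzyme and 100% = reference inhibitor wells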
PG9 bind confirm: confirmation of small molecules binding HIV-1 gp120 antibody PG9. shares compounds with PG9 Ab binder. TR-FRET PG9 antibody binding, biochemical. inhibition, % at 6.7 µM. 90% of 1,500 active; in the data active = inhibition above about 9%
PGV04 Ab binding: binds control antibody PGV04 in PG9 binder counter-screen; shares compounds with PG9 Ab binder; AID 651604; 95% of 1,500 active; inhibition, % at 6.7 µM; TR-FRET PGV04 antibody-gp120 binding, biochemical; in the data active = inhibition above about 9.5%
PG9 binder DR: PG9 antibody binding, dose response; shares compounds with PG9 Ab binder; TR-FRET PG9 antibody-gp120 binding inhibition; IC50, µM; 95 tested, under 10 active; AID 651848; in the data active = IC50 below about 10 µM
PGV04 DR counter: PGV04 binding, dose response counter-screen | IC50, µM | TR-FRET binding to control antibody PGV04 | 20% of 95 active | AID 651937 | shares compounds with PG9 Ab binder
PG126 DR counter: PG126 binding, dose response counter-screen. shares compounds with PG9 Ab binder. TR-FRET binding to antibody PG126, counterscreen. IC50, µM. 20% of 95 active. AID 651939
* hit, by the source's call; i = inactive; nt = not tested or not shown; ! = not confirmed by another sample. Cut-off read from the data, not from the text of the source, unless noted: active = IC50 below about 9 µM; inactive = the rest.

SMILES	PG9 Ab binder	MsrA act	sPLA2-III inh	rCAG RNA binder	MsrA inh	PG9 bind confirm	PGV04 Ab binding	others
COC(=O)C1=C(C)N(Cc2cccc(C(F)(F)F)c2)C(=NCc2ccc(OC)cc2)NC1c1cccc(F)c1 (centres undefined)	-1	nt	10	8	-1	nt	nt
Cc1onc(C(=O)N2CCC(Cc3ccccc3)CC2)c1[N+](=O)[O-]	-1	0	-52	-3	1	nt	nt
COc1ccc(OCC(=O)Nc2cc(S(=O)(=O)N3CCCC3)ccc2OCC(F)(F)F)cc1	9.3*	-3	5	-4	2	21*	28*
O=C(CSc1nnc(-c2ccc(Br)cc2)n1C1CCCCC1)N1CCCC1	9.3*	-3	6	-4	1	8.7*	10*
O=C(Nc1ccon1)c1sc2cc(F)ccc2c1Cl	15*	-3	3	0	1	24*	46*
COc1ccc(C(=O)/C=C/Nc2ccc([N+](=O)[O-])cc2C)c(OC)c1	nt	-6	nt	nt	nt	nt	nt
CN(c1ccc(F)cc1)S(=O)(=O)c1ccc2[nH]cc(C(=O)O)c(=O)c2c1	9.6*	-4	-25	17	2	16*	19*
OC[C@@H]1CN(Cc2ccncc2)C[C@H](n2cnc3c(NC4CC4)ncnc32)O1	0	-3	12	-1	1	nt	nt
COc1ccc(/C=C2/C(=O)N(Cc3ccccc3)N=C2C)cc1	-1	3	-6	4	-1	nt	nt
Cc1nonc1NC(=O)CSc1nc2c(C)cccc2cc1C#N	9.8*	-4	9	16	2	42*	66*
COC(=O)c1ccc(C2/C(=C(\O)c3ccc(OC)c(C)c3)C(=O)C(=O)N2c2cc(C)on2)cc1 (centres undefined)	8.7*	-13	-7	30	2	14*	19*
Cc1ccccc1S(=O)(=O)N1CCCc2nc(C)c(C)cc21	1	nt	9	-1	1	nt	nt
O=[N+]([O-])c1ccc(-c2cn(-c3ccccc3F)c(=S)[nH]2)cc1	1	-15	0	4	0	nt	nt
CCCCOc1ccc(C(=O)Nn2c(-c3cccs3)nc3ccccc3c2=O)cc1	30*	-5	5	7	1	37*	59*
O=C(COC(=O)c1c(F)cccc1Cl)NC1CCCCC1	1	-7	6	-14	-1	nt	nt
CC(=O)Nc1ccc(S(=O)(=O)Nc2nc3ccccc3nc2Cl)cc1	17*	-1	-7	5	1	25*	32*
O=C(CCCn1c(=O)c2cccn2c2cccnc21)NCc1cccc(Br)c1	23*	0	7	-1	0	31*	41*
C=CCN1C(=O)[C@@H](CC(=O)NCC2CCCCC2)[C@]2(C(=O)OCC)CCCCC/C=C/12	nt	nt	4	1	nt	nt	nt
CCn1nc(NS(=O)(=O)c2ccc(NC(C)=O)cc2)c2cc3ccccc3nc21	-7	-2	2	3	1	nt	nt
CN1C(=O)C[C@@](C#N)(C(=O)NCCc2ccccc2)[C@H]1c1ccccc1	nt	nt	-4	-1	nt	nt	nt
Cc1sc2nc(SCC(=O)NCc3ccco3)n(CCc3ccccc3)c(=O)c2c1C	28*	-2	0	2	0	30*	34*
CC(C)CSc1nnc(-c2ccco2)n1C	nt	nt	0	0	nt	nt	nt
CCOC(=O)c1cccc(-c2cc(C(C)=O)c3n(c2=O)CCC3)c1	nt	nt	3	-1	nt	nt	nt
O=c1[nH]c2cc3c(cc2cc1C(c1nnnn1C1CCCC1)N1CCSCC1)OCCO3 (centres undefined)	21*	-11	2	1	0	42*	29*	PG9 binder DR=i;PGV04 DR counter=8*;PG126 DR counter=7.8*
CCOc1ccc(-n2c(SCC(=O)NCc3ccco3)nc3ccccc3c2=O)cc1	17*	1	7	4	2	45*	53*
